Bioassay records as filed in PubChem BioAssay.
The list is not random: actives were taken first. Their share in the collection is about 11%.
HCV inhibitor: qHTS Assay for Inhibitors of Hepatitis C Virus (HCV); 340,000 compounds, 3.4% hits; AID 651820, 2012; Potency, µM (highest dose often 41.8 µM), inactives show top-dose activity change, negative = inhibition, usual class: inhibitors; Huh7.5.1 HCVcc-Cre infection, luciferase reporter, 44 h; also: % is scaled to controls: 0 for no effect and ±100 for the full control effect
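After 44 h co-culture of compound, cells and HCVcc-Cre (~0.5 moi), substrate is added for 15 min at room temperature and luciferase measured over 15 sec. Cells were seeded at 1,000/well and pre-cultured 4 h.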
Pf growth 48h: Primary qHTS for delayed death inhibitors of the malarial parasite plastid, 48 hour incubation; P. falciparum luciferase growth in erythrocytes, 48 h; Potency, µM (highest dose often 28.7 µM), for the others: top-dose activity change, negative = inhibition, usual class: inhibitors; 310,000 compounds, 5.9% hits; AID 504832, 2011; also: % is scaled to controls: 0 for no effect and ±100 for the full control effect
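Here the parasites carry a stable luciferase gene and grow inside erythrocytes in Albumax-based RPMI medium with compound for one erythrocytic cycle. Activity is scored as loss of luminescent signal.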
Vaccinia mCherry: qHTS for Stage-Specific Inhibitors of Vaccinia Orthopoxvirus: mCherry Reporter Primary qHTS. 310,000 compounds, 0.63% hits. Potency, µM (series often up to 36.5 µM), inactives show at the top dose activity change, negative = inhibition, actives largely listed as inhibitors. AID 720579, 2013. Vaccinia virus mCherry reporter infection, fluorescence; calls by dose curve; tested in A549 cells; also: % is scaled to controls: 0 for no effect and ±100 for the full control effect; nearly all actives have a fitted effect of over 35% in size
Pf growth 96h: Primary qHTS for delayed death inhibitors of the malarial parasite plastid, 96 hour incubation; P. falciparum luciferase reporter growth, 96 h; Potency, µM (top dose mostly 28.7 µM), for the others: at the top dose activity change, negative = inhibition, usual class: inhibitors; 320,000 compounds, 6.9% hits; AID 504834, 2011; also: % is scaled to controls: 0 for no effect and ±100 for the full control effect
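96 h incubation, 37 C, 5% CO2, of luciferase-reporter P. falciparum-infected RBCs (2% hematocrit, 0.05% parasitemia final) with test compounds; endpoint luminescence.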
Vaccinia Venus: qHTS for Stage-Specific Inhibitors of Vaccinia Orthopoxvirus: Venus Reporter Primary qHTS; Potency, µM (series often up to 36.5 µM), inactives show at the top dose activity change, negative = inhibition, hits mostly inhibitors; 330,000 compounds, 0.46% hits; Vaccinia virus Venus reporter expression, fluorescence; calls by dose curve; tested in A549 cells; also: % is scaled to controls: 0 for no effect and ±100 for the full control effect; nearly all actives have a fitted effect of over 30% in size
NS1 inh: qHTS Assay for Inhibitors of Influenza NS1 Protein Function; Potency, µM (titrated, usually from 46.1 µM), without a hit: at the highest dose activity, positive = more growth; 270,000 compounds, 0.4% hits; calls by dose curve; also: actives are rising curves; nearly all actives have a fitted effect of over 50% in size
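A cell-based growth assay was used: compounds that relieve NS1-induced slow growth of budding yeast raise OD600. Assay medium was yeast nitrogen base with ammonium sulphate and -URA supplement, pH 6.0, with 2% galactose.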
Numbers without * were called inactive; i = inactive; ? = inconclusive; · = no result shown; [ ] = another dose, or the depositor's remark. Unless noted, calls follow the shape of the dose curve; as a rule, active = well fitted inhibition curve with a large enough effect; inconclusive = small, poorly fitted or top-dose-only effect, or another doubt; inactive = no such curve, though single readings can be large or run the other way. Potency is read from the fitted curve at half-maximal effect.

SMILES	HCV inhibitor	Pf growth 48h	Vaccinia mCherry	Pf growth 96h	Vaccinia Venus	NS1 inh
O=C(N/C(=C/c1ccccc1)C(=O)N1CCCCCC1)c1ccccc1	1.9%	-2.7%	i	30.2%	1.4%	·
Cc1ccccc1NC(=O)CN1C(=O)CSc2ccc(S(=O)(=O)N3CCCC3)cc21	-8.0%	-15.9%	·	13.1µM*	·	6.5%
FC(F)(F)c1ccccc1CN1CCN(Cc2ccccc2)CC1	26.9%	·	i	34.9%	-15.4%	-35.5%
CN1C(=O)SC(Nc2ccccc2C(=O)O)C1=O (configuration not stated)	5.7%	5.6%	-14.7%	1.31µM*	-11.8%	-7.4%
O=C(CCS(=O)(=O)c1nc(-c2cccs2)cc(C(F)(F)F)n1)Nc1cc(Br)ccc1O	·	·	-13.9%[7.34 µM]	·	-9.9%[7.34 µM]	·
COC(=O)[C@@H](NCc1cccc(CN[C@H](C(=O)OC)C(C)C)c1)C(C)C	0.4%	27.2%	-2.1%	?	-5.2%	5.7%
Cc1cccc(NC(=O)CSc2nnc(CSc3nc(C)cc(C)n3)n2Cc2ccco2)c1	?	?	-15.1%	14.7µM*	-1.0%	-2.2%
COc1ccc(CNc2nc3ccccc3n2CCN2CCCCC2)cc1	-19.9%	-30.5%[5.75 µM]	-3.2%	?	-0.3%	5.9%
Cn1nccc1C(=O)N1CCN(C23CC4CC(CC(C4)C2)C3)CC1	7.3%	7.3%	-29.3%	?	-2.2%	0.0%
CCC(Sc1nc(C)cc(C)n1)C(=O)Nc1nccs1 (configuration not stated)	-2.6%	?	·	13.1µM*	·	3.0%
COc1ccc(CNC(=O)[C@H](C)N2C(=O)N3CCc4c([nH]c5ccccc45)[C@@]3(C)C2=O)cc1OC	3.55µM*	?	-20.6%	8.28µM*	-19.0%	15.2%
Cc1ccc(Nc2nc(OC(C(F)(F)F)C(F)(F)F)nc(N3CCOCC3)n2)cc1	-2.7%	?	·	?	-46.7%	-1.3%
COc1cc(/C=C2/C(=O)NC(=O)N(c3ccc(C)cc3)C2=O)cc(OC)c1OC	6.7%	1.8%	-0.6%	3.1%	7.5%	4.2%
CCCCc1nc2cc(C(=O)NCc3cn(C)nc3C)ccc2o1	12.6µM*	-12.3%	i	?	-6.4%	-22.2%
O=C(Nc1cccc([N+](=O)[O-])c1)c1cc2ccccc2cc1O	5.62µM*	5.22µM*	?	1.85µM*	?	-22.0%
C/C(=N\Nc1ccccn1)c1cccs1	10µM*	342.2%	-5.0%	263.8%	-4.7%	·
COc1ccc(NC(=O)c2cccc(NC(=O)c3ccccc3)c2)c(OC)c1	-23.7%	-25.0%	-4.0%	10.4µM*	-17.3%	7.2%
O=C(Nc1ccc2nc(-c3cccs3)[nH]c2c1)c1ccco1	?	44.4%	-15.0%	·	1.7%	0.9%
CCOc1ccc(/C=N/Nc2nc(=O)[nH]nc2C)cc1OC	6.5%	?	·	?	·	·
O=C(CN1CCN(C(=O)c2ccco2)CC1)Nc1cc(Cl)ccc1Cl	-17.0%	1.04µM*	i	35.1%	-17.9%	-10.1%
CCOP(=O)(OCC)C1(C(=O)O)CCCC1	17.5%	10.5%	-17.4%	16.6%	-11.4%	7.3%
O=C(O)c1ccc(Cn2cnc3sc4c(c3c2=O)CCCC4)cc1	10.8%	8.0%	-15.2%	2.4%	-10.8%	1.0%
COc1cccc(C(=O)Nc2ccc(NC(=O)C3CCCCC3C(=O)O)cc2)c1 (configuration not stated)	15.9%	-4.0%	-5.5%	-20.4%	2.2%	5.9%
COc1ccc(C2N(c3ccc(OC)cc3)C(=O)C3CCCN32)cc1 (configuration not stated)	6.6%	·	·	0.0%	·	-7.8%
C/C(=N\Nc1cccc2cccnc12)c1ccccn1	6.31µM*	i	i	i	-9.8%	·
SMILES	HCV inhibitor	Pf growth 48h	Vaccinia mCherry	Pf growth 96h	Vaccinia Venus	NS1 inh
NS(=O)(=O)c1ccc(CCNC(=O)COc2ccc3c4c(c(=O)oc3c2)CCC4)cc1	-1.3%	-18.3%	·	?	·	-3.1%
Cc1ccc(N(CC(=O)N/N=C/c2ccc(OC3CSC3)cc2)S(=O)(=O)c2ccccc2)c(C)c1	?	?	-21.7%	11.7µM*	-26.2%	?
CCN1CCN(c2ccc(NC(=O)CCc3c(C)nc4c(-c5ccc(F)cc5)c(C)nn4c3C)cc2)CC1	2.51µM*	?	?	?	?	·
CCOP(=O)(c1ccccc1)C(O)c1ccc([N+](=O)[O-])cc1 (configuration not stated)	-4.0%	-12.8%	-13.4%	362.2%	?	11.3%
COc1ccc(NC(=O)Nc2ccc(OCc3ccccc3)cc2)cn1	?	?	·	-12.3%	·	4.8%
CCN(Cc1ccccc1)C(c1ccncc1)c1nnnn1C(C)(C)C (configuration not stated)	13.3%	?	i	-1.9%	-15.1%	-18.1%
O=C(Nc1ccc2nc(-c3ccccc3)oc2c1)c1ccco1	10µM*	?	-18.6%	-9.1%	-3.8%	-14.7%
COc1cnc(-c2ccccn2)nc1Oc1ccc(F)cc1F	-13.4%	10.4µM*	?	10.4µM*	-28.1%	·
O=C(Nc1ccc(N2CCCC2)c(Cl)c1)c1ccc2c(c1)OCCO2	?	·	-19.2%	·	-7.9%	·
O=C(c1ccco1)[C@@H]1[C@@H]2C(=O)N(c3ccc(F)cc3)C(=O)[C@@H]2[C@H]2C=Cc3ccccc3N21	-3.7%	?	10.4%	3.7µM*	35.3%	?
COc1cc(-c2nc(C(=O)NC3CCCCC3)cc3c2[nH]c2ccccc23)cc(OC)c1OC	?	6.57µM*	-18.2%	?	-14.3%	?
Oc1ccc(Cl)cc1CNCC1CCCCC1	-15.4%	1.85µM*	-22.5%	11.7µM*	-29.8%	·
Cc1ccccc1-n1c(C)nnc1SCc1cc(=O)oc2ccc3ccccc3c12	?	9.7%	·	14.7µM*	·	-22.5%
Cc1ccc(CNC(=O)c2cc(-c3ccccc3)nn2CC2CC(c3cccc([N+](=O)[O-])c3)=NO2)cc1 (configuration not stated)	?	·	i	·	-13.5%	·
O=C(NCC1CCN(Cc2ccccc2F)CC1)Nc1cc(F)ccc1F	?	?	-14.6%	0.0%	-9.5%	8.0%
CCOc1ccc(/C=N/NC(=O)Cn2ccnc2C)cc1	9.8%	-4.9%	-27.7%	2.2%	-9.7%	1.4%
CCC(=O)N1CCN(c2ccc(NC(=O)c3ccc([N+](=O)[O-])o3)cc2Cl)CC1	?	?	12.6µM*	14.2%	11.2µM*	·
COc1cc(N2CCCC2)c(OC)cc1/C=C(/C#N)c1ccc(F)cc1	?	10.4µM*	·	-26.3%	-13.5%	2.5%
CC(=O)c1sc2ccccc2c1OC(=O)c1ccco1	16.7%	·	i	9.5%	-5.6%	-134.9%
